In PubChem BioAssay (EPA / NIEHS):
Records with an inconclusive call do not appear. Activity calls are given as the source filed them. Rule for the calls, unless noted: active = hit-call score of the fitted dose curve at least 0.9, where 1 is the maximum; inactive = score below 0.9.

Experiments:
[1] = target: Paired box protein Pax-6 (Homo sapiens) (UniProt P26367); experiment: ATG_Pax6_CIS: Attagene CIS-FACTORIAL HepG2 Assay for human Paired Box 6 (PAX6) (AID 2282956); conditions: HepG2 CIS-FACTORIAL PAX6 reporter transcription, RNA readout; actives raise or lower the signal
In short: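 Transient MRTU transfection of HepG2 → compound exposure 24 h → TriZol RNA, oligo(dT) RT → PCR, 6-FAM primer extension, HpaI cut → capillary electrophoresis; activity fitted both directions against DMSO.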

[2] = ATG_PXRE_CIS: Attagene CIS-FACTORIAL HepG2 Assay for human Pregnane X Receptor Element (PXRE) (AID 2282957); conditions: HepG2 Attagene CIS-FACTORIAL PXRE reporter, mRNA; actives raise or lower the signal
In short: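 Transfect HepG2 with MRTUs (cis promoter elements); dose chemical, incubate 24 h; isolate RNA, RT with oligo(dT), PCR, 6-FAM label, HpaI cut, CE. Gain/loss fit vs DMSO.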

[3] = ATG_RORE_CIS: Attagene CIS-FACTORIAL HepG2 Assay for human RAR-related Orphan Receptor Element (RORE) (AID 2282959); conditions: HepG2 Attagene cis-factorial RORE reporter, mRNA; actives raise or lower the signal
In short: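 Endogenous factor activity at a cis response element is read as reporter transcript levels in HepG2 cells, 24 h post-dose. Transcripts are quantified by RT-PCR with capillary electrophoresis, and data fitted in both directions against DMSO.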

[4] = ATG_Sox_CIS: Attagene CIS-FACTORIAL HepG2 Assay for human SRY-box transcription factor (SOX) (AID 2282960); conditions: HepG2 Attagene cis-factorial SOX reporter, mRNA; actives raise or lower the signal
In short: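 Measures mRNA induction of a SOX1-associated reporter in HepG2 after 24 h dosing. Fluorescently labelled RT-PCR fragments are separated by capillary electrophoresis, and gain or loss relative to DMSO control is fitted.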

[5] = target: Transcription factor Sp1 (Homo sapiens) (UniProt P08047); experiment: ATG_Sp1_CIS: Attagene CIS-FACTORIAL HepG2 Assay for human Specificity Protein 1 (Sp1) (AID 2282961); conditions: HepG2 Sp1 cis-reporter transcription, actives raise or lower the signal
In short: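 Cells: HepG2, transiently transfected with cis-regulated multiplexed reporters. Exposure: 24 h. Detection: reporter transcripts amplified, fluorescently labeled, restriction-digested and sized by capillary electrophoresis. Analysis: bidirectional fit relative to DMSO.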

[6] = ATG_SREBP_CIS: Attagene CIS-FACTORIAL HepG2 Assay for human Sterol Regulatory Element Binding (SREBP) (AID 2282962); conditions: HepG2 Attagene cis-factorial SREBP reporter, mRNA; actives raise or lower the signal
In short: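 Transfected HepG2 (cis-regulated reporter library, endogenous TFs) → compound 24 h → total RNA → oligo(dT) RT → reporter-specific PCR → FAM primer extension, HpaI cut → CE fluorescence. Fit bidirectional vs DMSO.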

[7] = target: Signal transducer and activator of transcription 3 (Homo sapiens) (UniProt P40763); experiment: ATG_STAT3_CIS: Attagene CIS-FACTORIAL HepG2 Assay for human Signal Transducer and Activator of Transcription 3 (STAT3) (AID 2282963); conditions: HepG2, Attagene cis-factorial STAT3 reporter transcription; actives raise or lower the signal
In short: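 HepG2 cells transiently transfected with multiple cis-element-driven reporter units report endogenous transcription factor activity. After 24 h compound exposure, reporter mRNA is measured by RT-PCR, 6-FAM labelling, HpaI digestion and capillary electrophoresis. Fitted bidirectionally versus DMSO.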

[8] = ATG_TA_CIS: Attagene CIS-FACTORIAL HepG2 Assay for human TA Basal Promoter (AID 2282964); conditions: HepG2 Attagene CIS-factorial TA basal promoter reporter; actives raise or lower the signal
In short: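 HepG2 cells transiently transfected with multiple reporter units under cis promoter elements, reporting endogenous transcription factor activity; this endpoint tracks the TA basal promoter as background control. Reporter mRNA after 24 h dosing measured by RT-PCR/capillary electrophoresis; bidirectional fits versus DMSO.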

[9] = ATG_TCF_b_cat_CIS: Attagene CIS-FACTORIAL HepG2 Assay for human T-Cell-Factor with beta-catenin (TCF/b-cat) (AID 2282965); conditions: HepG2 TCF/beta-catenin cis-reporter transcription, actives raise or lower the signal
In short: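 HepG2 cells transiently transfected with cis-promoter-driven multiplexed reporter units; reporter mRNA measured 24 h after dosing by RT-PCR, FAM labelling, HpaI digestion and capillary electrophoresis. Bidirectional fitting relative to DMSO baseline.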

[10] = ATG_TAL_CIS: Attagene CIS-FACTORIAL HepG2 Assay for human TAL Basal Promoter (AID 2282966); conditions: HepG2 Attagene cis-factorial TAL promoter reporter; actives raise or lower the signal;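 note: background control endpoint measuring basal TAL promoter reporter mRNA not a specific factor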
In short: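 Fluorescence of labelled reporter cDNA fragments, resolved by capillary electrophoresis, gave the readout. Human HepG2 liver cells carried transiently transfected cis-element reporter units and were treated for 24 hours; activity was fitted bidirectionally against DMSO.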

[11] = ATG_TGFb_CIS: Attagene CIS-FACTORIAL HepG2 Assay for human Transforming Growth Factor (TGF) (AID 2282967); conditions: HepG2 Attagene CIS TGFb reporter, mRNA transcription; actives raise or lower the signal
In short: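 HepG2 cells transiently transfected with cis-promoter-driven multiple reporter units measure endogenous TF activity; reporter mRNA quantified at 24 h by RT-PCR, FAM labeling, HpaI digestion and capillary electrophoresis. Bidirectional fit vs DMSO.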

[12] = ATG_VDRE_CIS: Attagene CIS-FACTORIAL HepG2 Assay for human Vitamin D Receptor Element (VDRE) (AID 2282968); conditions: HepG2 VDRE cis-reporter transcription, actives raise or lower the signal
In short: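 Transiently transfected HepG2 cells carrying cis-regulated reporter transcription units were exposed for 24 h. Reporter mRNA was measured by RT-PCR with fluorescent labelling and capillary electrophoresis, and fitted in both directions against DMSO.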

[13] = target: Estrogen receptor (Homo sapiens) (UniProt P03372); experiment: ATG_ERa_TRANS: Attagene TRANS-FACTORIAL HepG2 Assay for human Estrogen Receptor alpha (ERa) (AID 2282970; active = hit-call score of the fitted dose curve at least 0.9, where 1 is the maximum); conditions: HepG2 Attagene TRANS ERa GAL4 reporter, mRNA
In short: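 Human liver HepG2, transient transfection of multiple GAL4-UAS reporter units; TRANS format (exogenous NR-Gal4 chimera). 24 h dosing. Readout: reporter mRNA, RT-PCR, 6-FAM primer extension, HpaI digest, capillary electrophoresis. Positive direction vs DMSO.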

[14] = target: X-box-binding protein 1 (Homo sapiens) (UniProt P17861); experiment: ATG_Xbp1_CIS: Attagene CIS-FACTORIAL HepG2 Assay for human X-box Binding Protein 1 (XBP1) (AID 2282972); conditions: HepG2 XBP1 cis-element reporter, Attagene multiplex; actives raise or lower the signal
In short: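 HepG2, transient MRTU transfection (cis-promoter driven), 24 h compound exposure. Total RNA → oligo(dT) RT → PCR → 6-FAM labeling → HpaI cut → CE. Bidirectional fit vs DMSO.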

[15] = ATG_GAL4_TRANS: Attagene TRANS-FACTORIAL HepG2 Assay for GAL4 (Internal Marker) (AID 2282976; active = hit-call score of the fitted dose curve at least 0.9, where 1 is the maximum); conditions: HepG2 Attagene TRANS GAL4 internal marker reporter
In short: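 First, HepG2 cells were transfected with reporter units under GAL4-UAS control. Next, they were treated with chemical for 24 h. Finally, RNA was reverse-transcribed, PCR-amplified, FAM-labelled and resolved by capillary electrophoresis, with induction scored against DMSO.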

[16] = ATG_PPRE_CIS: Attagene CIS-FACTORIAL HepG2 Assay for human Peroxisome Proliferator-activated Response Element (PPRE) (AID 2282958); conditions: HepG2 PPRE cis-element reporter, Attagene transcription factor profiling; actives raise or lower the signal
In short: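 In this cell-based multiplex, a PPRE cis element drives a reporter sequence in transiently transfected HepG2 cells. Following 24 h treatment, labeled cDNA amplicons are sized and quantified by capillary electrophoresis, with DMSO defining baseline.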

[17] = ATG_M_19_TRANS: Attagene TRANS-FACTORIAL HepG2 Assay for M19 Transcription Factor (Internal Marker) (AID 2282974; active = hit-call score of the fitted dose curve at least 0.9, where 1 is the maximum); conditions: HepG2 Attagene TRANS-FACTORIAL M19 internal marker reporter
In short: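 Reporter mRNA induction was measured in transfected HepG2 cells 24 h after dosing. Endpoint fitted upward relative to DMSO and serves as a background control within the multiplexed TRANS panel.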

[18] = target: Nuclear receptor subfamily 1 group I member 3 (Homo sapiens) (UniProt Q14994); experiment: ATG_CAR_TRANS: Attagene TRANS-FACTORIAL HepG2 Assay for human Constitutive Androstane Receptor (CAR) (AID 2282969; active = hit-call score of the fitted dose curve at least 0.9, where 1 is the maximum;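 note: activators raise reporter mRNA above DMSO so AC50 marks induction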); conditions: HepG2 Attagene TRANS-FACTORIAL CAR reporter
In short: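 HepG2 cells transiently transfected with GAL4-UAS reporter units; TRANS format reads activity of exogenous chimeric NR-Gal4 protein. After 24 h dosing, reporter mRNA quantified by RT-PCR, 6-FAM labelling and capillary electrophoresis; gain of signal fitted against DMSO.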

Measured: AC50

Paired box protein Pax-6 (Homo sapiens), sequence (P26367 whole entry, looked up): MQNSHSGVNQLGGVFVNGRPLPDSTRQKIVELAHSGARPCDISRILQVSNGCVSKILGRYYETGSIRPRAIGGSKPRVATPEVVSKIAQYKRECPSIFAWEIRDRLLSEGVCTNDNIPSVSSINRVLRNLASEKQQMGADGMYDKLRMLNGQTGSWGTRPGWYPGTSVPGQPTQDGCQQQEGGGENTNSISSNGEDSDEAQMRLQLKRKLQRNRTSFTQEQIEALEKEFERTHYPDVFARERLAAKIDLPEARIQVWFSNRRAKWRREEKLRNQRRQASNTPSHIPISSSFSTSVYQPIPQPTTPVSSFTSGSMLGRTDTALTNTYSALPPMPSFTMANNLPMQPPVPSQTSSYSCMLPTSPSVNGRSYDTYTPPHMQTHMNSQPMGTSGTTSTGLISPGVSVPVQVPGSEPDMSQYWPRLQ
X-box-binding protein 1 (Homo sapiens), sequence (P17861 whole entry, looked up): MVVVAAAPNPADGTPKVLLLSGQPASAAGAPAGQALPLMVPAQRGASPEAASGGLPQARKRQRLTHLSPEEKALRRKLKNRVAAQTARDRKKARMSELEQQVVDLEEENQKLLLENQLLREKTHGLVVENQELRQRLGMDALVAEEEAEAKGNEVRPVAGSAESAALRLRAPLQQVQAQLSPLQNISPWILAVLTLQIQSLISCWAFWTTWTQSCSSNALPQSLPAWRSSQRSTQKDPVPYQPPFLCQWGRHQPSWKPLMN
Signal transducer and activator of transcription 3 (Homo sapiens), sequence (P40763 whole entry, looked up): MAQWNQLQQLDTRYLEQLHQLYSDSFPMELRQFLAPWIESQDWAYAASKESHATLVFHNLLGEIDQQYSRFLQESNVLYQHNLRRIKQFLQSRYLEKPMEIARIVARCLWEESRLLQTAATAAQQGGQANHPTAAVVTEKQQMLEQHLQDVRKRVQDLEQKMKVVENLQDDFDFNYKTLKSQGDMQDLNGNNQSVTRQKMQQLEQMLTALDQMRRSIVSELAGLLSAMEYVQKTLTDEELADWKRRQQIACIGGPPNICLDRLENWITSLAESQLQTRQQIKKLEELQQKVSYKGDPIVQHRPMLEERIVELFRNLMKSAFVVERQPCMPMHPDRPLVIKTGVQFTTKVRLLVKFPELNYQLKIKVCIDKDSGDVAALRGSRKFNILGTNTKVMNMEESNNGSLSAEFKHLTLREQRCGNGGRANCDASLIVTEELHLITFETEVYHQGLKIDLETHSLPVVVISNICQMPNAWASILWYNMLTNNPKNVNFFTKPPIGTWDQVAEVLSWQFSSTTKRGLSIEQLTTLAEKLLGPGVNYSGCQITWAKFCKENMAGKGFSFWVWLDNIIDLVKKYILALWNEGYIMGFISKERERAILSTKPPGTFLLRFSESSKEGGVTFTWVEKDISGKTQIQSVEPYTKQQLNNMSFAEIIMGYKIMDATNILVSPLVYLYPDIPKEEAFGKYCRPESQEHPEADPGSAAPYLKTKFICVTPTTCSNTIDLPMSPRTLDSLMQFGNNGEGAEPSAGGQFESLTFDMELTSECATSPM
Transcription factor Sp1 (Homo sapiens), sequence (P08047 whole entry, looked up): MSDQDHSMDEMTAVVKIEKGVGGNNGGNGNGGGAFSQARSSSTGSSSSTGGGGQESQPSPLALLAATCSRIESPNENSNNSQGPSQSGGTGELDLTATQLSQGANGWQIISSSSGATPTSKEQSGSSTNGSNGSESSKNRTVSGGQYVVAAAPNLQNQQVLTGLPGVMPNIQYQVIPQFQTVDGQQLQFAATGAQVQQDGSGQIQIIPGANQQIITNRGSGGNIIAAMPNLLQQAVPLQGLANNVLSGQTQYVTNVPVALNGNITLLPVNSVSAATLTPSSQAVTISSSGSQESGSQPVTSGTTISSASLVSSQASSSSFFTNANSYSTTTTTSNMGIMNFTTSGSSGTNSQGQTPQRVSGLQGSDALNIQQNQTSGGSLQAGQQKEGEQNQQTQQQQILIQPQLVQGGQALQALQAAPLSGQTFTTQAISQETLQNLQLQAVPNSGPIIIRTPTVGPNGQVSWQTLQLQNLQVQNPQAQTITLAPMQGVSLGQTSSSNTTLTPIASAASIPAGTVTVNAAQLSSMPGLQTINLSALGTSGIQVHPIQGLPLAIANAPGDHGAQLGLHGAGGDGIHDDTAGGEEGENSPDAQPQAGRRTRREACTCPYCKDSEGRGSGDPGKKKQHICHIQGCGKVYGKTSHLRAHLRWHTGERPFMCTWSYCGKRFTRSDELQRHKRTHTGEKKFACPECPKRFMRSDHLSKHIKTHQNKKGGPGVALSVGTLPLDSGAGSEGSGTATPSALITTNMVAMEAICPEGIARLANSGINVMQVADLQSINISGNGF
Estrogen receptor (Homo sapiens), sequence (P03372 whole entry, looked up, the tested form may be a part): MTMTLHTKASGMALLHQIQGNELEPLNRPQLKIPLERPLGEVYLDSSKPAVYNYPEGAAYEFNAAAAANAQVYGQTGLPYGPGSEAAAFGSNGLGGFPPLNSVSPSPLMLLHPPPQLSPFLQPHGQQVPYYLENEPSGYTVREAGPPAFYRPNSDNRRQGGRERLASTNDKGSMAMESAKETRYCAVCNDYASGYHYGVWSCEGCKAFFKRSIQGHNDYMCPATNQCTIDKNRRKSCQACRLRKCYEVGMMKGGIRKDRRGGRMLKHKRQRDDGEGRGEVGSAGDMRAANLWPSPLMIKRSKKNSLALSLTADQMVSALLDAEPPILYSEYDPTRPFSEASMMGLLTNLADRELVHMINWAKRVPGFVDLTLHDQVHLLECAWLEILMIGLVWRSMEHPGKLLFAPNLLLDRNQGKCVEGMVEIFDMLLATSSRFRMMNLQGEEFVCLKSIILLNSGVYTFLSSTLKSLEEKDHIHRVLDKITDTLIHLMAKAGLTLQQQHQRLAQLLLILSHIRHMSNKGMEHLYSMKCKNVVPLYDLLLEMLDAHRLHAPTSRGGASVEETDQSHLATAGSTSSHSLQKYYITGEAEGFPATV
Nuclear receptor subfamily 1 group I member 3 (Homo sapiens), sequence (Q14994 whole entry, looked up, the tested form may be a part): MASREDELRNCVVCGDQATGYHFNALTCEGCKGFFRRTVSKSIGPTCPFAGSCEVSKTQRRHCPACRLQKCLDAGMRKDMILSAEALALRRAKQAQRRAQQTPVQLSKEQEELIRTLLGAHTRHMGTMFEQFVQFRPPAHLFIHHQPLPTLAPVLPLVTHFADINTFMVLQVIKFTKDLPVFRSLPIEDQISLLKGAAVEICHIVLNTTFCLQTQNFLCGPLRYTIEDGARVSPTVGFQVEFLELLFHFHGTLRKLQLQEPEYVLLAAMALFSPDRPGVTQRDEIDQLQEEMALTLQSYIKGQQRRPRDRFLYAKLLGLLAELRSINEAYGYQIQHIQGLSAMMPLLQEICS

C[Si](C)O[Si](C)(C)O[Si](C)(C)O[Si](C)C
active: [2] 17 µM | [13] 30.3 µM
not listed: [16] | [17] | [18]
inactive: all other assays above

CC=CCO
active: [2] 26.8 µM
not listed: [3] | [8] | [13] | [15] | [17] | [18]
inactive: all other assays above

Cc1ccc2oc(=O)ccc2c1
not listed: [3] | [12] | [18]
inactive: all other assays above

CC(C)c1ccc2cc(C(C)C)ccc2c1
active: [4] 59.9 µM | [13] 13.7 µM
not listed: [14] | [15] | [16] | [17] | [18]
inactive: all other assays above

CCO[Si](C)(OCC)OCC
not listed: [15] | [16] | [17] | [18]
inactive: all other assays above

O=c1cc(-c2ccccc2)oc2ccccc12
active: [1] 99.5 µM | [2] 4.25 µM | [16] 4.81 µM | [8] 99.5 µM | [9] 25.2 µM | [12] 30.5 µM | [13] 4.97 µM | [14] 82.8 µM
inactive: [4] | [5] | [7] | [10] | [11] | [18] | [17]

CC(CC=O)c1ccccc1 (stereo unspecified)
active: [2] 4.15 µM | [12] 7.03 µM
not listed: [3] | [11] | [17] | [18]
inactive: all other assays above

COc1ccc([C@@H]2CC(=O)c3c(O)cc(O[C@@H]4O[C@H](CO[C@@H]5O[C@@H](C)[C@H](O)[C@@H](O)[C@H]5O)[C@@H](O)[C@H](O)[C@H]4O)cc3O2)cc1OC
not listed: [16] | [17] | [18]
inactive: all other assays above

C=C[C@](C)(O)CC[C@@H]1[C@@]2(C)CCCC(C)(C)[C@@H]2CC[C@@]1(C)O
active: [2] 0.357 µM
not listed: [3] | [12] | [15] | [17] | [18]
inactive: all other assays above
